From PubChem
Cardio protect – protects H9c2 cardiomyocytes from peroxide injury; H2O2 injury protection, ATPLite, 2 h; protection from H2O2 cell death, % at 20 µM; hit rate 0.63% among 360,000;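 active = compounds giving at least 50% protection of heart cells from peroxide-induced death in the single-dose screen, raw or plate-pattern-corrected value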;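 note: 0% = DMSO wells with peroxide and 100% = DMSO wells without peroxide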
ALR H2O2 inh – inhibitors of human sulfhydryl oxidase ALR; purified ALR, DTT oxidation, H2O2 HRP-luminol luminescence; hit rate 3.8% among 290,000; inhibition, % (test concentration not listed); P55789; AID 485317;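 active = mean replicate inhibition above about 79%, with every replicate also reaching it, limit read from the data; inconclusive = only one of the two criteria met; inactive = mean below limit and not every replicate reaching it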
Target sequence (P55789 whole entry, looked up): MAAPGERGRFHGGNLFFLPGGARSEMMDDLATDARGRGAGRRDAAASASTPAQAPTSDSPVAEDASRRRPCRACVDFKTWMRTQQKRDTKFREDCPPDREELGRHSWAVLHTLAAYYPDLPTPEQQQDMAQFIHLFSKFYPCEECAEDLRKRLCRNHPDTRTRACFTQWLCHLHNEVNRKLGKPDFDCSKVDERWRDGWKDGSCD
PfM18AAP inh-1 – blocks P. falciparum M18 aspartyl aminopeptidase | inhibition, % at 7.35 µM | recombinant PfM18AAP, H-Glu-NHMec fluorogenic cleavage | hit rate 1.2% among 290,000;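 active = inhibition above the campaign mean inhibition over all tested compounds plus 3 SD, cut at about 28% in these data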;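 note: 0% = plate median of test compound wells and 100% = 2 mM ZnCl2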
PfG6PD inh – PfG6PD (Plasmodium falciparum) enzyme inhibition | PfGluPho enzyme, NADPH resazurin-diaphorase fluorescence | inhibition, % at 20 µM | AID 504690 | hit rate 0.78% among 350,000;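 active = inhibition reaching at least a set limit at 20 µM in the primary screen, cut at about 59% in these data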;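 note: 0% = DMSO wells with substrate and 100% = DMSO wells lacking glucose-6-phosphate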
PHOSPHO1 inh – blocks human PHOSPHO1 phosphatase activity; Q8TCT1; recombinant PHOSPHO1, absorbance phosphatase assay; inhibition, % at 13.3 µM; hit rate 1.1% among 290,000; AID 1565; in the data active = inhibition above about 60%
Target sequence (Q8TCT1 whole entry, looked up): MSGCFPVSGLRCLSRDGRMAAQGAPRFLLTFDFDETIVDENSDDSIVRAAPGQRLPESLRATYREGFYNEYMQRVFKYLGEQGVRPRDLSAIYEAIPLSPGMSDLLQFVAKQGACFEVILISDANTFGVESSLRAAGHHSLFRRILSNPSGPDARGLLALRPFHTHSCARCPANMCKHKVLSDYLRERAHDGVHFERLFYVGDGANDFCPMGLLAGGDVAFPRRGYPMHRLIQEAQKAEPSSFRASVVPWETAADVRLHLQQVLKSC
PfM18AAP inh-2 – PfM18AAP inhibition, confirmation. shares compounds with PfM18AAP inh-1. recombinant PfM18AAP, H-Glu-NHMec fluorogenic cleavage. inhibition, % at 7.35 µM. hit rate 28% among 2,400;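 active = mean inhibition over replicate wells above the hit cutoff set for the earlier primary screen, cut at about 29% in these data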;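 note: 0% = median of test compound wells and 100% = 2 mM ZnCl2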
CTSL1 confirm – counter-screen for PFM18AAP inhibitors: confirmation of human cathepsin L inhibitors | shares compounds with PfM18AAP inh-1 | purified cathepsin L1, Z-Leu-Arg-MCA fluorescence | inhibition, % at 5.96 µM | 2,400 tested, under 10 active;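 active = average inhibition across replicates above the hit cutoff set in the earlier primary screen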;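 note: 0% = median of test compound wells and 100% = Z-Phe-Ala-diazomethylketone 1 µM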
PfG6PD confirm – PfG6PD inhibition, single-dose confirmed; shares compounds with PfG6PD inh; recombinant PfGluPho, NADPH-diaphorase-resazurin fluorescence; inhibition, % at 20 µM; hit rate 34% among 2,400;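 active = inhibition of at least 50% at 20 µM in any single replicate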;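 note: 0% = DMSO with substrate and 100% = DMSO lacking glucose-6-phosphate substrate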
Diaph ctr 10uM – inhibits diaphorase or oxidizes, flagging false PfG6PD hits; shares compounds with PfG6PD inh; diaphorase-coupled resazurin reduction, fluorescence, NADPH 10 uM; inhibition, % at 20 µM; hit rate 39% among 820;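 active = average inhibition reaching 50% or more with the compound at 20 µM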;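 note: resorufin red fluorescence formed as diaphorase reduces resazurin using NADPH; 0% = DMSO with enzyme and 100% = DMSO without enzyme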
Diaph ctr 30uM – counter-screen for P. falciparum G6PD inhibitors: diaphorase inhibitors, oxidizers; shares compounds with PfG6PD inh; Diaphorase/resazurin coupled assay, resorufin fluorescence, 30 uM NADPH; inhibition, % at 20 µM; hit rate 29% among 820;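 active = inhibition averaging 50% or more, tested at 20 µM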;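 note: 0% = DMSO with enzyme and 100% = DMSO wells lacking diaphorase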
* marks the source's active call; other numbers are inactive results; ? = inconclusive; . = not tested or not shown. Hits are enriched below; roughly 5.6% of the tested compounds scored in any of these assays.

SMILES	Cardio protect	ALR H2O2 inh	PfM18AAP inh-1	PfG6PD inh	PHOSPHO1 inh	PfM18AAP inh-2	CTSL1 confirm	PfG6PD confirm	Diaph ctr 10uM	Diaph ctr 30uM
Oc1ccc(C[C@H]2CNC(=S)N2CC2CCCN2C[C@H](Cc2ccccc2)N2C[C@H](Cc3ccc(O)cc3)N(CC3CCCCCC3)C2=S)cc1 (stereo not given in full)	-17.1	.	.	2.5	.	.	.	.	.	.
CN(C)c1ccc(C(=S)N2CCN(c3ccc([N+](=O)[O-])cc3)CC2)cc1	-2.5	-2.3	46.5*	60.1*	-53.8	6.5	5.5	31.3	.	.
O=C(CNC(=O)c1ccco1)OCC(=O)c1ccc([N+](=O)[O-])cc1	-3.5	99.5*	39.5*	62.8*	27.9	-4.2	-0.3	66.4*	-5.1	-4.1
COc1ccccc1NS(=O)(=O)c1cc(NC(=S)NCCN2CCOCC2)ccc1N1CCOCC1	6.3	24.1	37.9*	66.4*	-4.4	11.7	0.9	40.2	.	.
O=C(CSc1ncn[nH]1)NCCc1ccccc1	1.3	-0.8	9.4	12.4	9.5	.	.	.	.	.
COCCNC(=O)C1CCCN(C(=O)/C=C/c2ccccc2)CC1 (stereo not given)	12.6	.	.	.	.	.	.	.	.	.
Cc1[nH]n(-c2ccccc2)c(=S)c1C=NCCCN=Cc1c(C)[nH]n(-c2ccccc2)c1=S	0.3	5.4	58.6*	61.9*	32.6	-3.6	1.4	27.0	.	.
Cc1ccc(NC(=O)Cn2sc3nc(C)cc(C)c3c2=O)c(Cl)c1	-20.9	-3.6	67.0*	99.7*	-130.3	45.4*	4.7	75.9*	-34.3	-17.6
O=C(CSc1ncc(-c2ccccc2)n1CC1CCCO1)N1CCCCC1 (stereo not given)	-3.9	.	-7.0	-9.7	43.1	.	.	.	.	.
CC(Sc1nc(-c2ccc(F)cc2)cs1)C(=O)Nc1ccc(Cl)cn1 (stereo not given)	1.8	-5.3	5.6	5.0	6.7	.	.	.	.	.
COc1c(O)c(O)c2oc(-c3ccccc3)cc(=O)c2c1OC	-1.0	51.5	33.1*	98.0*	27.7	12.1	3.0	79.3*	67.0*	30.0
Oc1ccc(N2CCN(Cc3c(-c4ccccc4)nc4ccccn34)CC2)cc1	-9.5	?	34.4*	59.2*	23.0	-28.1	-10.1	-1.0	.	.
COc1cc(/C=N/n2cc(-c3ccccc3)[nH]c2=S)cc(OC)c1O	3.1	.	62.2*	60.7*	24.6	48.1*	1.6	52.5*	-34.5	-31.2
Cc1noc(C)c1CSc1nnc(-c2ccccc2)n1Cc1ccco1	-1.8	-4.7	-2.9	4.2	45.2	.	.	.	.	.
CCn1c(C)nc2cc(C(=O)N/N=C/c3ccc(O)c(O)c3O)ccc21	7.5	.	47.4*	84.8*	3.6	38.0*	0.8	90.0*	86.1*	89.0*
COc1ccc(/C=N/NC(=O)c2cc[n+]([O-])cc2)cc1	3.7	.	-5.7	1.3	27.0	.	.	.	.	.
COc1ccc(C(=O)NCCOc2ccccc2)cc1S(=O)(=O)N1CCOCC1	6.7	1.0	.	-0.9	.	.	.	.	.	.
COc1ccccc1N1C(=O)C=C(Sc2nc(C)cc(C)n2)C1=O	-16.7	27.9	35.4*	79.0*	7.4	-321.5	-1.5	87.2*	-4.2	-15.1
CN(C)/C=N/c1sc2c(c1C#N)CCCCC2	-3.5	58.5	6.0	-4.7	3.8	.	.	.	.	.
Cc1cn([C@H]2C[C@H](O)[C@@H](/C=C/C(=O)NCc3ccco3)O2)c(=O)[nH]c1=O	-0.1	.	.	.	.	.	.	.	.	.
COc1ccc(C2CC(=O)N3CN(c4ccc(C)c(Cl)c4)CSC3=C2C#N)cc1OC (stereo not given)	2.2	-7.8	34.6*	59.3*	81.0*	-3.6	-1.7	2.9	.	.
Nc1nc2c(ncn2[C@@H]2O[C@H](CNCC3=Cc4cc(O)ccc4OC3)[C@@H](O)[C@H]2O)c(=O)[nH]1	0.7	.	.	.	.	.	.	.	.	.
O=[N+]([O-])c1ccccc1/C=C/C=N/n1c(-c2ccccc2)n[nH]c1=S	-2.7	?	15.6	15.1	-17.0	.	.	.	.	.
CN(C)S(=O)(=O)c1cccc(NC(=S)N/N=C/c2ccc(O)c(O)c2O)c1	22.1	.	49.0*	79.7*	-65.3	39.7*	0.7	64.2*	58.8*	61.3*
c1ccc(COn2nnc3ccccc32)c(COn2nnc3ccccc32)c1	11.5	2.3	-18.3	49.9	-14.6	.	.	14.4	.	.
SMILES	Cardio protect	ALR H2O2 inh	PfM18AAP inh-1	PfG6PD inh	PHOSPHO1 inh	PfM18AAP inh-2	CTSL1 confirm	PfG6PD confirm	Diaph ctr 10uM	Diaph ctr 30uM
CC1(C)CC2(CC(c3ccccc3F)c3ccc(O)c(O)c3O2)NC(=S)N1 (stereo not given)	3.9	99.0*	49.0*	66.1*	-15.1	80.9*	4.5	70.3*	23.4	13.4
CC(=O)Nc1ccc(NC(=O)c2ccccc2Sc2ccc([N+](=O)[O-])cc2Cl)cc1	5.0	-1.3	-15.1	48.3	-2.9	.	.	15.3	.	.
COc1cc(Cn2c(=O)c3c(OC)c(C)cnc3n(C)c2=O)cc(OC)c1	7.8	25.9	10.3	-6.3	22.3	.	.	.	.	.
Cc1ccc(C)c(N2CCN(C(=O)CCS(=O)(=O)c3ccc4c(c3)NC(=O)CO4)CC2)c1	-4.1	6.9	-10.7	0.8	42.6	.	.	.	.	.
O=C(/C=C/c1ccccc1)NNc1ccc(Cl)cc1	-4.8	-6.1	12.0	-5.8	4.2	.	.	.	.	.
CCN1CCN(C(=S)c2ccc(Cl)c(Cl)c2)CC1	-1.1	9.4	45.0*	59.4*	95.0*	5.6	-0.3	55.4*	24.3	-16.1
O=C(Cc1ccccc1)NCC(=O)OCC(=O)c1ccc([N+](=O)[O-])cc1	2.5	.	39.5*	67.9*	-14.5	4.1	-9.6	67.1*	-1.8	-5.6
CC(C)NC(=S)NNc1nc2ccccc2s1	-3.8	19.5	40.8*	73.6*	48.4	34.4*	0.8	22.0	.	.
Oc1c(Br)cc(Br)cc1/C=N/n1c(-c2ccccc2)n[nH]c1=S	31.7	.	14.9	5.0	-122.7	.	.	.	.	.
Cc1cc(C)c2c(=O)n(CC(=O)Nc3ccc(Cl)cc3)sc2n1	-29.8	-15.7	56.9*	112.5*	-106.7	46.8*	7.0	96.0*	-18.3	5.2
CC(Sc1nnc(C(C)Oc2ccc(F)cc2)o1)C(=O)NCc1ccc2c(c1)OCO2 (stereo not given)	0.4	.	.	-18.2	.	.	.	.	.	.
C/C(=N\NC(=O)CNC(=O)c1ccc(F)cc1)c1ccco1	10.6	15.3	-3.2	-13.6	-3.7	.	.	.	.	.
O=C(CNC(=O)c1cccs1)OCC(=O)c1ccc([N+](=O)[O-])cc1	-1.3	?	45.1*	67.8*	15.8	-0.5	-0.3	48.6*	-8.4	-10.2
